Assay results from the supplement of paper PMC11732987, “Enantioselective OTUD7B fragment discovery through chemoproteomics screening and high-throughput optimisation” (Communications Chemistry, 2025).

Assays:
Assay in all cases: log2 ratio of Biotin-Ahx-Ub-VS probe labelling (fragment/DMSO); higher = less target engagement (more negative = stronger competition), active = hit call of the paper (q ≤ 0.05, log2 ratio ≤ -1)
Conditions in all cases: compound concentration: 200 uM; treatment time: 3 h
USP42 = target: T1, USP42 (UniProt Q9H9J4)
T1 sequence (whole entry): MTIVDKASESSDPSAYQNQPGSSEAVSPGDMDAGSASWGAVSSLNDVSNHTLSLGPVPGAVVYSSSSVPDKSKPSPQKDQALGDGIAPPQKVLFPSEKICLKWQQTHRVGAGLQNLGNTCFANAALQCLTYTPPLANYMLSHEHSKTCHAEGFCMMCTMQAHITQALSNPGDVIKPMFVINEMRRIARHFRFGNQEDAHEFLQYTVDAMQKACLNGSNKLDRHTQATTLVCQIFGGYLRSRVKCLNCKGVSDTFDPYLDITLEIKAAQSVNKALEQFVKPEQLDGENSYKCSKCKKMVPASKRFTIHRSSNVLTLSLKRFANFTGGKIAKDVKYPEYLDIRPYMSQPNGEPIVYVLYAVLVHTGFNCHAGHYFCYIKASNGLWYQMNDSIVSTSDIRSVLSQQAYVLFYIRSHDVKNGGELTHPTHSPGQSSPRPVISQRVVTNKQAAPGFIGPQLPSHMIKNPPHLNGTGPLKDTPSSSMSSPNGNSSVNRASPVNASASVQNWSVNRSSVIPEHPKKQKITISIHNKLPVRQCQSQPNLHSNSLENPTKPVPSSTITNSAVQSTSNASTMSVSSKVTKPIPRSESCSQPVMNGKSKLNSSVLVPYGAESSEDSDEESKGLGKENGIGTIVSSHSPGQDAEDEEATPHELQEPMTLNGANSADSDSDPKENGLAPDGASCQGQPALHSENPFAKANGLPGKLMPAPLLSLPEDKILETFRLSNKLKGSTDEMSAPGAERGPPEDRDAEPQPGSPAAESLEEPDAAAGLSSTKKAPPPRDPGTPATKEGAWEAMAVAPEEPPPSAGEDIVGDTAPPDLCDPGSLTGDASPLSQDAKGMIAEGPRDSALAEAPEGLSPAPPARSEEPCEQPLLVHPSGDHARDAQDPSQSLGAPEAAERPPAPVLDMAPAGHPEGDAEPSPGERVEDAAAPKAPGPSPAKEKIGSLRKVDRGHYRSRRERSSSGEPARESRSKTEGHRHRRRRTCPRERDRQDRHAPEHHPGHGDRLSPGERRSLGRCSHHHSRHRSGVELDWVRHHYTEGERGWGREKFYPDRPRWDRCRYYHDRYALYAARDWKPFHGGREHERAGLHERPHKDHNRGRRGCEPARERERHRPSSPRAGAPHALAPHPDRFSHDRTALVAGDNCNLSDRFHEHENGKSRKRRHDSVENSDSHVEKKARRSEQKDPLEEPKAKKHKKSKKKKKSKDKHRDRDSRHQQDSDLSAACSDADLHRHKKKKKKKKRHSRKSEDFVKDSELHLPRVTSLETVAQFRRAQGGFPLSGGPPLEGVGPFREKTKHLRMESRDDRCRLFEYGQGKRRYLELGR
Summary of the method: (§1)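 HEK293T lysate in Tris/CHAPS/IGEPAL buffer with protease inhibitors (495 µg per sample) was given fragment at 200 µM or vehicle for 3 h, in triplicate. It then received Biotin-Ahx-Ub-VS at 0.5 µM final for 1 h. Labelled DUBs were NeutrAvidin-enriched, digested with LysC and trypsin, and run by diaPASEF LC-MS/MS. Values are average log2 fragment/vehicle ratios by unpaired t-test on global-median-normalised Spectronaut quantities of proteins with ≥2 unique peptides.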

USP46 = USP46 (UniProt P62068)
Summary of the method: as §1

USP47 = target: T2, USP47 (UniProt Q96K76)
T2 sequence (whole entry): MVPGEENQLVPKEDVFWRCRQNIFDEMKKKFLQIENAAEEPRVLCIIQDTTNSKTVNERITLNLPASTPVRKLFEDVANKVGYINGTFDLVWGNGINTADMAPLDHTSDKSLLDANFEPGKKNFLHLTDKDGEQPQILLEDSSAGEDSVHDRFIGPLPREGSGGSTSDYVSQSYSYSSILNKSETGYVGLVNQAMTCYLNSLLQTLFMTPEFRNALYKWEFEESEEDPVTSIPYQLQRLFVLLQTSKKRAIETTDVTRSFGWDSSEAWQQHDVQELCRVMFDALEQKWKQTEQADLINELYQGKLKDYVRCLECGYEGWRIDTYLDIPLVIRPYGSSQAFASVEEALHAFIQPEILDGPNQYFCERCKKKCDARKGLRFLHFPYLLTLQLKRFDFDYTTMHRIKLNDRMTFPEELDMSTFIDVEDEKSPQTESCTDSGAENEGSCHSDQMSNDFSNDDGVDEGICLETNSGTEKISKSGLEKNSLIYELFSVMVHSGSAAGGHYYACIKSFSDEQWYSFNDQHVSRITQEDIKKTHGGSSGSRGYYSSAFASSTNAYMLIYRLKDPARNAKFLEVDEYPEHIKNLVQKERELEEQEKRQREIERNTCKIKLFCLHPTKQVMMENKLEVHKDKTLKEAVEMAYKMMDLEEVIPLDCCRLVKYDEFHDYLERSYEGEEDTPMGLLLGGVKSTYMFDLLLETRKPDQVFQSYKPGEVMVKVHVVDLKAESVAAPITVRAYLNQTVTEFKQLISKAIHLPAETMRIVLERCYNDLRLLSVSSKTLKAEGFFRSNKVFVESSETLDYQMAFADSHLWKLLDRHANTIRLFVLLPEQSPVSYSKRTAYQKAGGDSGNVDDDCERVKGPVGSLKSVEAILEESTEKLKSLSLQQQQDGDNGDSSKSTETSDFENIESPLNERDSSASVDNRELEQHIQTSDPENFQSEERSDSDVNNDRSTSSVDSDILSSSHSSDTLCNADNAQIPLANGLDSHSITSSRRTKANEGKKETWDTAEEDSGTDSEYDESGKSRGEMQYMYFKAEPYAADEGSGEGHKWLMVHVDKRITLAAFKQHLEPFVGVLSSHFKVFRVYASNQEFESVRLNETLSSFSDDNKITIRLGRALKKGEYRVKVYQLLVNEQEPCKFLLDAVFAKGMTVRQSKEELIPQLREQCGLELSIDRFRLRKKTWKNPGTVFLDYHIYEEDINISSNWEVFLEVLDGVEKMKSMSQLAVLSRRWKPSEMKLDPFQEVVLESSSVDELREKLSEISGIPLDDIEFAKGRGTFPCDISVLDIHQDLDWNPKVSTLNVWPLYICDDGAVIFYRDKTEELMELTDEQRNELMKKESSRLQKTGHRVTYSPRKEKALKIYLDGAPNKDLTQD
Summary of the method: as §1

USP48 = target: T3, USP48 (UniProt Q86UV5)
T3 sequence (whole entry): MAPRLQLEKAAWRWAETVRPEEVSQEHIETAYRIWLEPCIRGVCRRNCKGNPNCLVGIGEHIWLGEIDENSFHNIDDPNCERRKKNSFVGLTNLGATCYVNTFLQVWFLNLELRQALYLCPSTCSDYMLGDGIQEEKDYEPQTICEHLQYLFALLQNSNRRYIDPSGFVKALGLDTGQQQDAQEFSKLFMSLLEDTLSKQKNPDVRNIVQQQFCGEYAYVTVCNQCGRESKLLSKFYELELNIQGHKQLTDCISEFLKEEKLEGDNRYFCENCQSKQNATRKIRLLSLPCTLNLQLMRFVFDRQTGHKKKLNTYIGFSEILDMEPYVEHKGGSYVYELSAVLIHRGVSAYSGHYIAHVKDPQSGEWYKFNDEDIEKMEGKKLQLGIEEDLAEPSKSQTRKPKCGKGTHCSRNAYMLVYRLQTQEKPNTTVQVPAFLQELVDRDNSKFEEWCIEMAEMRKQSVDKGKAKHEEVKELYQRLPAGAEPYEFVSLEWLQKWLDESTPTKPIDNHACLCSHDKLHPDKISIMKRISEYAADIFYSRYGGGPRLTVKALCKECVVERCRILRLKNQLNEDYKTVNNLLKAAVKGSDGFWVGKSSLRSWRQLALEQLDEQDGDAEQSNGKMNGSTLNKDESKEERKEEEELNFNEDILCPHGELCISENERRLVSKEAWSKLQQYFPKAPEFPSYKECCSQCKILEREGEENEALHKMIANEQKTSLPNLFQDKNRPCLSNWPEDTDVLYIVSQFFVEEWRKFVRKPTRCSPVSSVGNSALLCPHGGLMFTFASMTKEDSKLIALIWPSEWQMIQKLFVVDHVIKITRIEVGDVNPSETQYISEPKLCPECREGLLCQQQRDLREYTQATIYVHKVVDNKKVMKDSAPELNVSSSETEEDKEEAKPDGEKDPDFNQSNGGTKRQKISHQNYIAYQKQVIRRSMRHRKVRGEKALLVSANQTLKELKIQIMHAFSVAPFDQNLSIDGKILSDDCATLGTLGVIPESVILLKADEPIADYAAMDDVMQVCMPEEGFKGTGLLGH
Summary of the method: as §1

USP5 = target: T4, USP5 (UniProt P45974)
T4 sequence (whole entry): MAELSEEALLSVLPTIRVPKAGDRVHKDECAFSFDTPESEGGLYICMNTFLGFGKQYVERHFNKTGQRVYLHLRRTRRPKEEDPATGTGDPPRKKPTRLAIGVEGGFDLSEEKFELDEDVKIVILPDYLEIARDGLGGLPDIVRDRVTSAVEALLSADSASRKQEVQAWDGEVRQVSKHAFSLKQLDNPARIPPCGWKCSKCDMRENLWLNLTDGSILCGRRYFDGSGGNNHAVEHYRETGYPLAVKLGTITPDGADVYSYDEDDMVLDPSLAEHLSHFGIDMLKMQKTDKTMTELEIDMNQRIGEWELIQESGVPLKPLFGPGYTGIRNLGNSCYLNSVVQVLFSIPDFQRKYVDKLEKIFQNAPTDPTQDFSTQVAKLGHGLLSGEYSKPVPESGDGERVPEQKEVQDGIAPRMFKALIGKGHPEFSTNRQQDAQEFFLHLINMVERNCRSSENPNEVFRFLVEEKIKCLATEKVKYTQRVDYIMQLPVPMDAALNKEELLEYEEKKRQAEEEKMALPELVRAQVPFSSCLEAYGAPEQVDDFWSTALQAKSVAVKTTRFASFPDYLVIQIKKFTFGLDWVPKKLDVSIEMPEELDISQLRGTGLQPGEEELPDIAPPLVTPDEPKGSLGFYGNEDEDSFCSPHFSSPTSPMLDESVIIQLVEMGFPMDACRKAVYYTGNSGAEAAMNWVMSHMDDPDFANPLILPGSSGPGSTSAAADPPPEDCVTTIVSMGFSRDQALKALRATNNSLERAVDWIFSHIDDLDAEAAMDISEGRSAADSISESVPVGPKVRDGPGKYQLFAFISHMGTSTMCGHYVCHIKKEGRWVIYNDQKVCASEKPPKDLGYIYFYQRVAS
Summary of the method: as §1

USP54 = USP54 (UniProt Q70EL1)
Summary of the method: as §1

USP7 = USP7 (UniProt Q93009)
Summary of the method: as §1

USP8 = target: T5, USP8 (UniProt P40818)
T5 sequence (whole entry): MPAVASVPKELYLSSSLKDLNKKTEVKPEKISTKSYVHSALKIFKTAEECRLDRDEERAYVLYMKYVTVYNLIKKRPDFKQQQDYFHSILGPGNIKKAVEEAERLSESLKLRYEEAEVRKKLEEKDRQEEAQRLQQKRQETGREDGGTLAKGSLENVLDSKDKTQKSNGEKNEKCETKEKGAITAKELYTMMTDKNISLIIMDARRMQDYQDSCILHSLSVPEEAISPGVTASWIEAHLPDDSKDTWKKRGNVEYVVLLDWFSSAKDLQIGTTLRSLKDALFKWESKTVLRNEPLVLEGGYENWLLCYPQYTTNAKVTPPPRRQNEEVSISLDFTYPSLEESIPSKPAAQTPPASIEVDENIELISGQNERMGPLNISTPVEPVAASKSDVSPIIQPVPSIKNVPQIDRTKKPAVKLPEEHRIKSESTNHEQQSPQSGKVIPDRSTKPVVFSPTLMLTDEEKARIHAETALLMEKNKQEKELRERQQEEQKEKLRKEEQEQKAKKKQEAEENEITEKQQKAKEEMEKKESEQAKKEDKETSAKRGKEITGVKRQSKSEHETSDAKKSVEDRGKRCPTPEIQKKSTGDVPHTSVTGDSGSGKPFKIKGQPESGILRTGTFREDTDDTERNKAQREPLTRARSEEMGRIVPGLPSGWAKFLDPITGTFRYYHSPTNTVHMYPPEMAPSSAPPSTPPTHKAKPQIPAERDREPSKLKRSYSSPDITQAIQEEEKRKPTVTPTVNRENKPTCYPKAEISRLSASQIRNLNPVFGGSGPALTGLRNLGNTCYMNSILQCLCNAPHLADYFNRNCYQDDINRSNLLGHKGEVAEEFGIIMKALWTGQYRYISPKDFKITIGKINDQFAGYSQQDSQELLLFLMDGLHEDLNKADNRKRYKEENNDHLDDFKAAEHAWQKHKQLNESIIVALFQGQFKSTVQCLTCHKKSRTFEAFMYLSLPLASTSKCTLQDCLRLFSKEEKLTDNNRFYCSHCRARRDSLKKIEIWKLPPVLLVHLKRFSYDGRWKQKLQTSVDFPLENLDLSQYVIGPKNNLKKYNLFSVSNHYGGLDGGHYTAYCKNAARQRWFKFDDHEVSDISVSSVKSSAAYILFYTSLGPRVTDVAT
Summary of the method: as §1

Measured: log2 ratio of Biotin-Ahx-Ub-VS probe labelling

Chain of USP46 (P62068 whole entry): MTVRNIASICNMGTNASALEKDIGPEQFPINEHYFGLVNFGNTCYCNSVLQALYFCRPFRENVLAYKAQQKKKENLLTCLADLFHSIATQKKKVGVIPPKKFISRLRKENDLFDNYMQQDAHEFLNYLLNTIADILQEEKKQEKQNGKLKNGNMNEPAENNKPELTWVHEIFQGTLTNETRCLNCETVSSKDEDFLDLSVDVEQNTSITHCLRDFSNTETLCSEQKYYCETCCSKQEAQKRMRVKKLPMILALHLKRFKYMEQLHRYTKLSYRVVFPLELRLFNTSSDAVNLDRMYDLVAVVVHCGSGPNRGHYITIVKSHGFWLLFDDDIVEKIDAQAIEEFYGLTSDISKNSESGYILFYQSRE
Chain of USP7 (Q93009 whole entry, looked up): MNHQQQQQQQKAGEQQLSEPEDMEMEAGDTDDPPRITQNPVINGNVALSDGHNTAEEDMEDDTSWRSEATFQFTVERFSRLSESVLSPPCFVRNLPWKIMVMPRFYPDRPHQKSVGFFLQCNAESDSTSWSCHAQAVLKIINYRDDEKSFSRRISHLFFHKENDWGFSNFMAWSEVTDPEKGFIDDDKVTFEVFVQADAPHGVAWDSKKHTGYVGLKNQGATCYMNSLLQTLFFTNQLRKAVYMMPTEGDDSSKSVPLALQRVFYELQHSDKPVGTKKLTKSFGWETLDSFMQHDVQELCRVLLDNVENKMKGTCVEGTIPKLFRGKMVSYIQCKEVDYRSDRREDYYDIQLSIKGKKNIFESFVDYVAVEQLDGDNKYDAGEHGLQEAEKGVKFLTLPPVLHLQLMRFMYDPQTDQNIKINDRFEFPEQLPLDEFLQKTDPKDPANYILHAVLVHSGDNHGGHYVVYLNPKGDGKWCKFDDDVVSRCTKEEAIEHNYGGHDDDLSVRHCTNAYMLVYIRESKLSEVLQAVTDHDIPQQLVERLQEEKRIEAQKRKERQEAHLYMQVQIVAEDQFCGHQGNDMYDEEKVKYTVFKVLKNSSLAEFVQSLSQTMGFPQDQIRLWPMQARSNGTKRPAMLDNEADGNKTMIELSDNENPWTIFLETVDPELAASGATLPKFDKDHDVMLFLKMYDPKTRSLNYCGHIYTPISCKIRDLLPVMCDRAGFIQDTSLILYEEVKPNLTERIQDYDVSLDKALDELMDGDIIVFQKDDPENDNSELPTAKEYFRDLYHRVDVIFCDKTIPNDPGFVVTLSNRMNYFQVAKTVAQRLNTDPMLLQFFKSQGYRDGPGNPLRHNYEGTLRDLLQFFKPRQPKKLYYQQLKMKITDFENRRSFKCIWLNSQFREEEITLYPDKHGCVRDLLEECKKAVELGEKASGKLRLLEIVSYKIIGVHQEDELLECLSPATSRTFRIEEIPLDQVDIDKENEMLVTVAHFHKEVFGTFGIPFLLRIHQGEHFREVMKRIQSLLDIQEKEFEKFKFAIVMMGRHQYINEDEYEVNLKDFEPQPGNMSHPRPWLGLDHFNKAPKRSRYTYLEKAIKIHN
Chain of USP54 (Q70EL1 whole entry): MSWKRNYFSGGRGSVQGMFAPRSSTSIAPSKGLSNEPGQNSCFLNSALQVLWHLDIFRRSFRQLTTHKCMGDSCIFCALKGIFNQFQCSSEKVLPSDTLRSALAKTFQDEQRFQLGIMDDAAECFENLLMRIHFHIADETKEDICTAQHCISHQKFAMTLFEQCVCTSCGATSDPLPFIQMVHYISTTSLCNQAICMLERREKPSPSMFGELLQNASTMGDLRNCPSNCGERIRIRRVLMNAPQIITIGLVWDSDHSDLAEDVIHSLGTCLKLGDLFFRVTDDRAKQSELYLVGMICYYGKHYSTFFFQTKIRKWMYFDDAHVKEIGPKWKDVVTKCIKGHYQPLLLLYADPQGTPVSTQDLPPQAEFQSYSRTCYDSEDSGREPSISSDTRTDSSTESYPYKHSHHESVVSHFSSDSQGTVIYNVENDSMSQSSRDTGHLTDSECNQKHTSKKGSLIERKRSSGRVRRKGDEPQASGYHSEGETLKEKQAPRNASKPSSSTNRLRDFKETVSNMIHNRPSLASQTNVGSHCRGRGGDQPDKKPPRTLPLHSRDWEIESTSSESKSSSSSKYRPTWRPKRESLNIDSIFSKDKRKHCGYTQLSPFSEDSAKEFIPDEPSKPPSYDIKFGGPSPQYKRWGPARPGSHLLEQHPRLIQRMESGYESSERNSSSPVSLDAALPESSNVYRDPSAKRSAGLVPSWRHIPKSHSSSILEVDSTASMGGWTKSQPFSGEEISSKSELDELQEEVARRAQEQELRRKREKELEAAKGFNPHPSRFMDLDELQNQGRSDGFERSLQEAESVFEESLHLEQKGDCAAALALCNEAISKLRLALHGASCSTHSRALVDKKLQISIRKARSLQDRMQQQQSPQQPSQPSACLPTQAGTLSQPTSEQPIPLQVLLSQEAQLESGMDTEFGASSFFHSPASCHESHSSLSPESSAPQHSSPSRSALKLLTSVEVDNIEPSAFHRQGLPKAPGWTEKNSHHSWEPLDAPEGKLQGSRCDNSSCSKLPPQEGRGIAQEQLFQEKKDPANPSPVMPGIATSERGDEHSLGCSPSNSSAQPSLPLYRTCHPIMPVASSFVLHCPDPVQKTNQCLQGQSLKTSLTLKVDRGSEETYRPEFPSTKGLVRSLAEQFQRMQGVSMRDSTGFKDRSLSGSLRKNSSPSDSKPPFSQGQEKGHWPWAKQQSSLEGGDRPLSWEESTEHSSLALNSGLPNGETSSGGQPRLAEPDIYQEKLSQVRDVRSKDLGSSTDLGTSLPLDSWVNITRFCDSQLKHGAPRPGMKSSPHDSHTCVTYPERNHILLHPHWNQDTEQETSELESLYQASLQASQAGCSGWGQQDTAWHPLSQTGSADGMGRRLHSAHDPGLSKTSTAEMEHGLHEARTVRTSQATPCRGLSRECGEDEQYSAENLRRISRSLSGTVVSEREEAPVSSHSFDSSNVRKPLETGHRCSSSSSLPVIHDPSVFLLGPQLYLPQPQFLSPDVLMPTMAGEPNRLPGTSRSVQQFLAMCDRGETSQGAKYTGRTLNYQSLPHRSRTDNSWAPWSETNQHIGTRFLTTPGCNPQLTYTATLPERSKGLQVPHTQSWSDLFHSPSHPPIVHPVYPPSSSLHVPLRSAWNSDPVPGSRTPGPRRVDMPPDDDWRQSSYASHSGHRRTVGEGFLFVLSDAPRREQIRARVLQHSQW

Cl.O=C(CCl)N[C@H]1C[C@@H](n2cccn2)C1
inactive: USP42 0.0882 | USP46 -0.00232 | USP47 0.175 | USP48 0.0582 | USP5 -0.126 | USP54 -0.186 | USP7 -0.218 | USP8 0.27
